Results from ChEMBL document CHEMBL3988442, “University of Dundee, Small-Polar-MMV Screening Library” (2021).
For some of these results: Potency and affinity values are given separately.

What was measured:
Parameters in all cases: scale not given: direction of the effect not stated beside the values
[1] = target: Protein translocase subunit SecA (Escherichia coli (strain K12)) (UniProt P10408); experiment: Assay to Identify E. coli SecA ATPase Inhibitors; format: functional; settings: 30 µM
[2] = target: T1, Ubiquitin-activating enzyme e1, putative (Leishmania donovani (strain BPK282A1)) (UniProt E9BSI1); experiment: Leishmania donovani Ubiquitin Activating Enzyme (LdE1); format: functional; settings: 30 µM
T1 sequence (whole entry): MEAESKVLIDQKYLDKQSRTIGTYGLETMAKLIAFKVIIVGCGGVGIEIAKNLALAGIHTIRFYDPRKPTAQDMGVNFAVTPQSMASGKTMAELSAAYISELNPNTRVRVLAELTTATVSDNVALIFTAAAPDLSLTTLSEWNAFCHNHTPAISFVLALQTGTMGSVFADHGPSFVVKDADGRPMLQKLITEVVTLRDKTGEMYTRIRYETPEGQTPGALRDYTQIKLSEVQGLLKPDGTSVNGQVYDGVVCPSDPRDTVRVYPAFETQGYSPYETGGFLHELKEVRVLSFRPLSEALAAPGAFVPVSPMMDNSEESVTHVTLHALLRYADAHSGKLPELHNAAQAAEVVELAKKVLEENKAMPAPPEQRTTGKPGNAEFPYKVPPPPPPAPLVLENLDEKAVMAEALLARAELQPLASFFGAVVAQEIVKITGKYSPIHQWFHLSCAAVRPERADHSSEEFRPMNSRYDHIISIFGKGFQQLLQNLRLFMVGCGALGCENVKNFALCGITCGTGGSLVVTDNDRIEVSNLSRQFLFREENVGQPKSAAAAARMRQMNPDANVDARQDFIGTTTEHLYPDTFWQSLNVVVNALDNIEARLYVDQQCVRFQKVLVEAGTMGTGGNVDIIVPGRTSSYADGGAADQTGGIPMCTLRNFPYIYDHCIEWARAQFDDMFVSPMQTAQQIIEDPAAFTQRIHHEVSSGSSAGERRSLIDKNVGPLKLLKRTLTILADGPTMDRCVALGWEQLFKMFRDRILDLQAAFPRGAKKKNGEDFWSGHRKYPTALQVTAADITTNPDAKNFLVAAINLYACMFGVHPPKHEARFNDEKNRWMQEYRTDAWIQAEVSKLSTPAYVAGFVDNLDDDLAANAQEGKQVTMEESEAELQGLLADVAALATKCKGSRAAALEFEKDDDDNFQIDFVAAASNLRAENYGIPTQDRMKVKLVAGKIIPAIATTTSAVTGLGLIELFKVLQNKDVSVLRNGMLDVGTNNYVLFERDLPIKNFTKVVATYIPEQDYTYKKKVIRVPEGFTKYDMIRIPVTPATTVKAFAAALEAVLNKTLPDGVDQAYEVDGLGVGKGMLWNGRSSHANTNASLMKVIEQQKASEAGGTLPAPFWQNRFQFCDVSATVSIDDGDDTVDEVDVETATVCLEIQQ

[3] = target: AMP-activated protein kinase, AMPK (Homo sapiens) (UniProt P54646+O43741+P54619+Q9UGJ0+Q9Y478+Q13131+Q9UGI9); experiment: AMP-dependent Kinase enzyme assay. An in vitro enzyme assay that detects ADP turnover that is directly proportional to AMPK activity. This uses naive AMPK that is activated during the assay with MK-8722; format: functional; settings: 30 µM
[4] = target: Sialic acid-binding Ig-like lectin 9 (Homo sapiens) (UniProt Q9Y336); experiment: Hs-Siglec9 ALPHAscreen SOP 20170721; settings: 10 µM
Sequence of Sialic acid-binding Ig-like lectin 9 (Homo sapiens) (Q9Y336 whole entry): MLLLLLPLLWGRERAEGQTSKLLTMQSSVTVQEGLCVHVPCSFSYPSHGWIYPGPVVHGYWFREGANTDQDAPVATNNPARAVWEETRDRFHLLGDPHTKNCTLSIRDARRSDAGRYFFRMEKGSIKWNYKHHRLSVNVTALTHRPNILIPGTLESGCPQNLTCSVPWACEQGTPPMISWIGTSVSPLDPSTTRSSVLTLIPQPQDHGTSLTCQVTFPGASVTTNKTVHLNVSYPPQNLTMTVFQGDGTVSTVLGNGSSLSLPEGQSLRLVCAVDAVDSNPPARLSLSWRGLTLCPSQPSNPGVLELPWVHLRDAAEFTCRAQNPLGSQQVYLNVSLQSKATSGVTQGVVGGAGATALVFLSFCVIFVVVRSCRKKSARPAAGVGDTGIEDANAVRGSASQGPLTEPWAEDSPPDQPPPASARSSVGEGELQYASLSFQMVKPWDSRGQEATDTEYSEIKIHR

Trypanosoma cruzi = experiment: Trypanosoma cruzi phosphomannomutase and mannose-1-phosphate guanylyltransferase assay; format: functional; settings: 10 µM
[5] = target: T2, Arginase-2, mitochondrial (Homo sapiens) (UniProt P78540); experiment: in vitro enzyme assay to detect the production of urea directly proportional to the activity of Arginase II; format: functional; settings: 33.3 µM; also: in the data most compounds retested in dose-response had high values
T2 sequence (whole entry): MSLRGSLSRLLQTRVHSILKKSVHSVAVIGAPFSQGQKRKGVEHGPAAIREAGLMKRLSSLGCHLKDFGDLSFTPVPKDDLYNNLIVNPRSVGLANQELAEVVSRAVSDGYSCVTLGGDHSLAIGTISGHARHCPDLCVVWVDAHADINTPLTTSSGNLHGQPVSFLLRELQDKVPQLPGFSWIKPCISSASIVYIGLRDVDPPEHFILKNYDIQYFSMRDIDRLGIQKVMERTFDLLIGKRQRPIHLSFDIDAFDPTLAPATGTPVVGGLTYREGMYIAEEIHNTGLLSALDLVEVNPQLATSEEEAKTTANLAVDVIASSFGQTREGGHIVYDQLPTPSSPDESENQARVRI

[6] = target: T3, Proteasome subunit beta (Trypanosoma cruzi) (UniProt O96673); experiment: Trypanosoma cruzi proteasome chymotrypsin-like activity (TcProtChymo) assay.; also: in the data most compounds retested in dose-response had high values; format: functional; settings: 9.37 µM
T3 sequence (whole entry): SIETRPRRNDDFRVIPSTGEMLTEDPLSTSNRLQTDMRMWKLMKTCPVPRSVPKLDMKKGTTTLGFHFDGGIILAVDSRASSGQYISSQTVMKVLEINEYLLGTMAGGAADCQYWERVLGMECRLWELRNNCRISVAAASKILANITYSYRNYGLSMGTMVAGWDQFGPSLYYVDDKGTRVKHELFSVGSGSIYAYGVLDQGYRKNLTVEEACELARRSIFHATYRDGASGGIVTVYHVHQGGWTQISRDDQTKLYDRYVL

Homo sapiens = organism: Homo sapiens; experiment: To identify inhibition of the IFN signalling (Jak-Stat) pathway via expression of an eGFP reporter gene under the control of an IFN-stimulated response element (ISRE) containing MxA promoter.; format: functional; settings: 30 µM
[7] = target: T4, Tyrosyl-tRNA synthetase, putative (Trypanosoma cruzi (strain CL Brener)) (UniProt Q4DSP6); experiment: Trypanosoma cruzi tyrosyl tRNA synthetase (TcYRS) _High Tyrosine SOP; format: functional; settings: 30 µM; also: in the data most compounds retested in dose-response had high values
T4 sequence (whole entry): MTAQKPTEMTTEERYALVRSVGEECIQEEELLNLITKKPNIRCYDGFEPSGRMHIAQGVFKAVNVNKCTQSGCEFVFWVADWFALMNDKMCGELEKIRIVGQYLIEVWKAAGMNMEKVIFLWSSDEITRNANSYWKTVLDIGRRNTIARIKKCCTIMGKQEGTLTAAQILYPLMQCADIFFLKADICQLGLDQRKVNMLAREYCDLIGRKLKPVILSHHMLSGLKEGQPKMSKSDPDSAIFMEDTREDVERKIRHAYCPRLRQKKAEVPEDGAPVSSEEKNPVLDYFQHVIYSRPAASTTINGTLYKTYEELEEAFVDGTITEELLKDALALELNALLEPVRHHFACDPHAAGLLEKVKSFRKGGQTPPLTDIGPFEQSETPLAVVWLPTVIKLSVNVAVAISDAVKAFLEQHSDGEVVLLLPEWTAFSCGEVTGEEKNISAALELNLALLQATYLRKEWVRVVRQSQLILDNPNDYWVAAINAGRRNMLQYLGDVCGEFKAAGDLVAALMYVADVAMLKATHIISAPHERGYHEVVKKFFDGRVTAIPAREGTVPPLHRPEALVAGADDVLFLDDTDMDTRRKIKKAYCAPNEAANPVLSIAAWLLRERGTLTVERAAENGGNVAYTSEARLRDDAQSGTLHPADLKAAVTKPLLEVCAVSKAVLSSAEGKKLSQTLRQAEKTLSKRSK

[8] = target: T4, Tyrosyl-tRNA synthetase, putative (Trypanosoma cruzi (strain CL Brener)); experiment: Trypanosoma cruzi tyrosyl tRNA synthetase (TcYRS) SOP; format: functional; settings: 30 µM
[9] = target: Chromo domain-containing protein 1 (Saccharomyces cerevisiae (strain ATCC 204508 / S288c) (Baker's yeast)) (UniProt P32657); experiment: ScCHD-1 Enzyme Inhibition Assay; format: functional; settings: 30 µM; also: in the data most compounds retested in dose-response had high values
Sequence of Chromo domain-containing protein 1 (Saccharomyces cerevisiae (strain ATCC 204508 / S288c) (Baker's yeast)) (P32657 whole entry, the tested form may be a part): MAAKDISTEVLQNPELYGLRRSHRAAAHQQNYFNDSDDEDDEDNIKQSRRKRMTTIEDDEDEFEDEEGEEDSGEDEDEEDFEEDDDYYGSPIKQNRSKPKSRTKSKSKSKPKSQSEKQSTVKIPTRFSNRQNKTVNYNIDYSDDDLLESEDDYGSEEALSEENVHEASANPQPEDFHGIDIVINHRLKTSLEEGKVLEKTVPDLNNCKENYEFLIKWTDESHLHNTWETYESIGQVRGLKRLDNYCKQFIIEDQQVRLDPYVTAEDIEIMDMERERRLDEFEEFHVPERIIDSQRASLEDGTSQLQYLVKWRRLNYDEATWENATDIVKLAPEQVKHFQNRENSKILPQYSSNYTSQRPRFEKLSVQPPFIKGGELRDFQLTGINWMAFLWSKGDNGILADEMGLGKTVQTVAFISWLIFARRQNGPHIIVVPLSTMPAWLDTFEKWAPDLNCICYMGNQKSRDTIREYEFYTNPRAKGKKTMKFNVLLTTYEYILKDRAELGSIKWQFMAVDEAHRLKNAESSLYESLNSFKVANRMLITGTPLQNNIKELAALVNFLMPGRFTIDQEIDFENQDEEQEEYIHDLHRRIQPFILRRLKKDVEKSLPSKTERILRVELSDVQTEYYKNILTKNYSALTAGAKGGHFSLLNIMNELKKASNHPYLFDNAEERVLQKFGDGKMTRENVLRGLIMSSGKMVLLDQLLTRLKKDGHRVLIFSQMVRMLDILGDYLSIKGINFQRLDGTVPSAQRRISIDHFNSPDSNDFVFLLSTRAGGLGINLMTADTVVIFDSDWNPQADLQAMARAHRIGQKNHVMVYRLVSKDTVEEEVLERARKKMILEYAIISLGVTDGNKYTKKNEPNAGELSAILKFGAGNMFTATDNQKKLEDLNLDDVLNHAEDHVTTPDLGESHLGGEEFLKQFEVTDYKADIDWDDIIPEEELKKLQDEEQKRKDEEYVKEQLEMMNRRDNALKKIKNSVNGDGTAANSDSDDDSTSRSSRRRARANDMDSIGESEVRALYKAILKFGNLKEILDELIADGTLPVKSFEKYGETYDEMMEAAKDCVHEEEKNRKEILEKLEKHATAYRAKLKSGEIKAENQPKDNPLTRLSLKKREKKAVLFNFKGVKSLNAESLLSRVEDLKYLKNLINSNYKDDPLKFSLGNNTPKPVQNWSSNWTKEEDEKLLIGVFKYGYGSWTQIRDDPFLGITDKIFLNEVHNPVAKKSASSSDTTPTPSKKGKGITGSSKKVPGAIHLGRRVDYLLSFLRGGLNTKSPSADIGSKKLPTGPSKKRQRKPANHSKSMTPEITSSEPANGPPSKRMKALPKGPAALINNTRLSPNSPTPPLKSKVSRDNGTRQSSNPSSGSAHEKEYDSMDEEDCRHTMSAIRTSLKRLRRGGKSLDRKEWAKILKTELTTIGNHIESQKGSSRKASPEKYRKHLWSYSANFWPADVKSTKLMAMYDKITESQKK

Sequence of Protein translocase subunit SecA (Escherichia coli (strain K12)) (P10408 whole entry): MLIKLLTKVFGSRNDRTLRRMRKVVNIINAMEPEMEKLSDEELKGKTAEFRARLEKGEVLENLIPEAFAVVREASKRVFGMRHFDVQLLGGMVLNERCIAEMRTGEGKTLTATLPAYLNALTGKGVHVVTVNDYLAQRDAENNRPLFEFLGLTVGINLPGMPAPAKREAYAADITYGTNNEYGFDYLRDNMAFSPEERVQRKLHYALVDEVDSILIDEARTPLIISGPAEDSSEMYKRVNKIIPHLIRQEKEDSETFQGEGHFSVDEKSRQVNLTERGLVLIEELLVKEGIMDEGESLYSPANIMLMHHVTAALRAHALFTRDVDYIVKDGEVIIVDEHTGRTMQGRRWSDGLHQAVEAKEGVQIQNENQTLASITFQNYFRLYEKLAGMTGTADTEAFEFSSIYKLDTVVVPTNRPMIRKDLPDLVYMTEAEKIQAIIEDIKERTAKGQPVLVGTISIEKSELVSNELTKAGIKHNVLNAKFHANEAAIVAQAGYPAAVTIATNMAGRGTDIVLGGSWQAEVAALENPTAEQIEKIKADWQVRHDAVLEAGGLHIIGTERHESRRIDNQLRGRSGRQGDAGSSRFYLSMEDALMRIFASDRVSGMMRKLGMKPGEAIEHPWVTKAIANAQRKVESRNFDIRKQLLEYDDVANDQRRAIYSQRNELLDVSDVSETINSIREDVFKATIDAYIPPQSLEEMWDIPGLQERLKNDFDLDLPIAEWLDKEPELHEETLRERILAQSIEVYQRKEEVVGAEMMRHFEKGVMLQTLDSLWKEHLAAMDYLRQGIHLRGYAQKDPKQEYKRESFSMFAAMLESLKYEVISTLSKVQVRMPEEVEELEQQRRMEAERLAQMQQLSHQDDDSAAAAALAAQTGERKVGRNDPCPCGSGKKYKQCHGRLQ

Row | SMILES | Percent Effect [1] [%] | Percent Effect [2] [%] | Percent Effect [3] [%] | Percent Effect [4] [%] | Percent Effect (Trypanosoma cruzi) [%] | Percent Effect [5] [%] | Percent Effect [6] [%] | Percent Effect (Homo sapiens) [%] | Percent Effect [7] [%] | Percent Effect [8] [%] | Percent Effect [9] [%]
1 | CS(=O)(=O)NC1CCN(C(=O)NCCc2ccccc2F)CC1 | -4.12 | 8.11 | -6.29 | 9.26 | 2.14 | 2.03 | 12 | 10.3 | 6.93 | 25.6 | -11.2
2 | CCN1CCOC(CNCc2ccccc2OCC(=O)N(C)C)C1 (stereo unspecified) | -1.78 | 0 | -9.78 | 0.0919 | 8.31 | -2.88 | -4.32 | -7.21 | 1.48 | 13.6 | -2.56
3 | Cc1noc2nc(C3CCN(Cc4ccncc4)CC3)cc(C(F)F)c12 | -9.38 | 1.35 | 1.21 | -1.72 | -0.79 | -4.41 | -4.99 | 39.2 | 2.15 | -1.3 | -4.82
4 | CS(=O)(=O)c1ccc(OCCNCc2cccc(F)c2)cc1 | -6.14 | 0 | 1.51 | 6.7 | 3.57 | -0.798 | 4.02 | 3.81 | 8.33 | 13.6 | 3.19
5 | COCCN(Cc1ccc(F)cc1Cl)C(=O)c1ccncc1 | -1.67 | -1.39 | -3.11 | 0.447 | 0.486 | -1.32 | 5.09 | 0.399 | -1.05 | 0 | -1.32
6 | O=C(c1ccc(Br)s1)N1CCN(Cc2ccc(OC(F)(F)F)cc2)CC1 | -0.131 | -13.7 | 41.1 | 2.45 | -3.72 | -1.82 | 19 | 8.24 | 1.07 | -2.5 | -11.7
7 | COCc1ccccc1CNc1nnc(C)c(C)c1C#N | -6.03 | 5.41 | -21.1 | -1.29 | -1.39 | 4.62 | 17.9 | 30.3 | 4.95 | 6.1 | -2.15
8 | Cc1nc(C)n(CC2CCCCN2CC(=O)Nc2cccnc2)n1 (stereo unspecified) | -1.75 | 4.17 | -8.52 | 22 | 3.98 | 9.71 | 8.25 | -0.793 | 5.26 | 10.3 | -2.02
9 | Cc1cccc(COC[C@]23COC[C@H]2CN(C(=O)c2ccsc2)C3)n1 | -1.49 | 5.41 | 1.58 | 0.368 | 1.95 | 27.9 | 10.9 | -2.76 | 8.91 | 13.4 | -5.97
10 | CS(=O)(=O)NCCC(=O)NC1CCc2nccn2C1 (stereo unspecified) | 2.27 | 2.67 | -6.45 | 1.64 | -7.5 | 2.08 | 19.7 | 11.5 | 4.92 | 11.1 | -5.26
11 | CC(C)Oc1ccccc1CNC(=O)N1CCC(n2cncn2)CC1 | -9.7 | 11.4 | -5.06 | -3.04 | 3.79 | -2.37 | 17.3 | 7.86 | 5.21 | 12.7 | -29.4
